# Bioassay records (PubChem BioAssay)
# ALDH1A1 block – qHTS Assay for Inhibitors of Aldehyde Dehydrogenase 1 (ALDH1A1); Aldehyde dehydrogenase 1A1 (Homo sapiens), P00352; Purified ALDH1A1, NADH fluorescence, propionaldehyde substrate; Potency, µM (titrated, usually from 75.3 µM), without a hit: at the highest dose activity, negative = inhibition, actives largely listed as inhibitors; 220,000 tested, 7.3% active; AID 1030, 2008; active = well fitted inhibition curve with a large enough effect, not every such curve was filed as active; inconclusive = small, poorly fitted or top-dose-only effect, or another doubt; inactive = no such curve, though single readings can be large or run the other way;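 also: potency is read from the fitted curve at half-maximal effect; plate controls were no enzyme wells and a reference inhibitor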
# aGal spleen mod – qHTS Assay for Inhibitors and Activators of Human alpha-Galactosidase From Spleen Homogenate; Alpha-galactosidase A (Homo sapiens), P06280; 240,000 tested, 0.008% active; Potency, µM (series often up to 80 µM), for inactives: at the top dose activity change, negative = inhibition, most hits filed as inhibitors; AID 2107, 2009; human spleen homogenate, 4MU-alpha-Gal fluorescence, 40 min;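 also: potency is read from the fitted curve at half-maximal effect; 0% = enzyme with vehicle and -100% = no enzyme basal signal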
# Target sequence (P06280 32-429 limits assumed): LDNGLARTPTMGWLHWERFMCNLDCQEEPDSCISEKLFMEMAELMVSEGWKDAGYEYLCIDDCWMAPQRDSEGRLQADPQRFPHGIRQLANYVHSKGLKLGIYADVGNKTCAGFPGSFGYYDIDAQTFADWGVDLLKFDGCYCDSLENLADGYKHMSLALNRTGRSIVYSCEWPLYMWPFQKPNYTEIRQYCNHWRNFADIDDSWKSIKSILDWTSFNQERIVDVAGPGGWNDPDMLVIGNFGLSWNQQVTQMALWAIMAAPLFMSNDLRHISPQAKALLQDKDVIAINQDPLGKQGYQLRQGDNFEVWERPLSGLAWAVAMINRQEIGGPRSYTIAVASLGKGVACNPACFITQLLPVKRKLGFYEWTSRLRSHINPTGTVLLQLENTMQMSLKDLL
#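 qHTS titration in buffer at pH 5.0. Alpha-galactosidase activity in spleen homogenate was measured via 4-methylumbelliferone release from 1 mM fluorogenic substrate after 40 min at 37C and a pH 10 stop. AC50 came from Hill fits of control-normalized data.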
# PNC assembly inh – High Content Assay for Compounds that inhibit the Assembly of the Perinucleolar Compartment. activity change (PNC), negative = inhibition, % at 10 µM. PC3M PTB-GFP, PNC prevalence imaging, 16 h; active compounds read low. AID 2417, 2010. 140,000 tested, 3.1% active;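 active = readout at or below -70, meaning at least 70% loss of cells showing the perinucleolar compartment, a nuclear body marking cancer cells; inconclusive = readout between -30 and a set limit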;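 also: plate controls were DMSO wells for no effect and camptothecin positive control wells for full effect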
#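 PC3M cells stably expressing PTB-GFP, 750–1000 cells/well, treated 16 h at 37 °C with compound (23 nl of library stock), in duplicate. After paraformaldehyde fixation and Hoechst stain, imaged at 20x; PNC prevalence scored by image analysis.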
# ALOX12 inhib – qHTS Assay for Inhibitors of 12-hLO (12-human lipoxygenase); Potency, µM (series often up to 57.1 µM), without a hit: at the top dose activity change, negative = inhibition, actives largely listed as inhibitors; Polyunsaturated fatty acid lipoxygenase ALOX12 (Homo sapiens), P18054; 150,000 tested, 0.12% active; purified 12-hLO, xylenol orange hydroperoxide absorbance; also: potency is read from the fitted curve at half-maximal effect; nearly all actives have a fitted effect of over 55% in size
#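 150 nM 12hLO, 25 mM Hepes pH 7.0 + 0.01% Triton X-100; cpd preinc 15 min RT; 40 uM arachidonic acid, 30 min RT; Fe-XO 30 min; A573/A405 ratio as read-out.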
# HPGD block – qHTS Assay for Inhibitors of HPGD (15-Hydroxyprostaglandin Dehydrogenase). 15-hydroxyprostaglandin dehydrogenase [NAD(+)] (Homo sapiens), P15428. purified HPGD, NADH fluorescence kinetic, PGE2 substrate. Potency, µM, for the others: top-dose activity change, negative = inhibition, hits mostly inhibitors. 150,000 tested, 4.3% active. AID 894, 2007; active = well fitted inhibition curve with a large enough effect, not every such curve was filed as active; inconclusive = small, poorly fitted or top-dose-only effect, or another doubt; inactive = no such curve, though single readings can be large or run the other way; also: potency is read from the fitted curve at half-maximal effect
# Target sequence (P15428 whole entry, looked up): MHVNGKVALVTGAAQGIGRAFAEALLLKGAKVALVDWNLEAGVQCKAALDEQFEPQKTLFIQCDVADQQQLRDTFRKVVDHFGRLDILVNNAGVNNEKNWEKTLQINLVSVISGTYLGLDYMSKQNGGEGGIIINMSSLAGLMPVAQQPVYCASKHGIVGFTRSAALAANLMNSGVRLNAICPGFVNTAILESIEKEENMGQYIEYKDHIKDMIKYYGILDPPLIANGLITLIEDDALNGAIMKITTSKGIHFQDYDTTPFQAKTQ
#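 20 nM HPGD preincubated 15 min at room temperature with compound in 50 mM Tris-HCl pH 8, 0.01% Tween 20. Started with 1 mM NAD+ and 30 uM prostaglandin E2; NADH fluorescence (360/450 nm) read 5 times over 30-s intervals, last minus first.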
# GLA inh pH 4.5 – qHTS Assay for Inhibitors of Human alpha-Galactosidase at pH 4.5; 230,000 tested, under 10 active; activity change, negative = inhibition, % at 105 µM; Alpha-galactosidase A (Homo sapiens), P06280; purified enzyme, 4-MU-alpha-Gal fluorescence, pH 4.5;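 also: 0% = full activity with enzyme and -100% = basal without enzyme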
# * = called active by the depositor; ? = inconclusive; nt = not tested or not shown; ! = repeats disagree; [ ] = remark or other dose. Hits are enriched below; roughly 10% of the tested compounds scored in any of these assays. Unless noted, calls follow the shape of the dose curve; as a rule, active = well fitted curve in the direction sought with a large enough effect; inconclusive = small, poorly fitted or top-dose-only effect, or another doubt; inactive = no such curve, though single readings can be large; an effect the other way counts as inactive or inconclusive. Unless noted, % is scaled to controls: 0 for no effect and ±100 for the full control effect.
SMILES,ALDH1A1 block,aGal spleen mod,PNC assembly inh,ALOX12 inhib,HPGD block,GLA inh pH 4.5
N[C@@H](CCCC(=O)O)C(=O)O,-5%,2%,nt,nt,-16%,-9
NS(=O)(=O)c1ccc(NC(=S)N2CCN(c3cccc(Cl)c3)CC2)cc1,-10%,3%,-27,-1%,25µM*,3
O=C(COc1ccc(-c2nnc(N3CCCCC3)c3ccccc23)cc1)N1CCCCC1,6%,7%,?,-3%,?,2
Cc1noc(C(=O)N2CC3(C)CC2CC(C)(C)C3)c1Cl (stereo not drawn),18µM*,-7%,?,-3%,-8%,-2
O=c1cc(-c2ccccc2Cl)oc2c(NS(=O)(=O)c3cc(Cl)cc(Cl)c3O)ccc(O)c12,10µM*,5%,38,0.28µM*,4.5µM*,-7
CCCc1[nH]nc2c1C(c1cccc(OC(=O)c3ccco3)c1)C(C#N)=C(N)O2 (stereo not drawn),8.9µM*,6%,10,-4%,-29%,-2
COc1cccc(OC)c1C(=O)NC1C(=O)N2C1SC(C)(C)C2C(=O)O (stereo not drawn),-11%,-23%,nt,-7%,-8%,1
CCNc1ncc2nc(-c3ccc(Cl)cc3)c(=O)n(C3CC3)c2n1,?,23%,nt,-3%,?,nt
Cc1cc2c(nc1C)CCCN2C[C@H](O)CN1CCCc2nc(-c3ccc(Br)cc3)ccc21,1%[13.5 µM],10%[17.5 µM],nt,nt,nt,nt
O=C(Cn1c(NCCCO)nc2ccccc21)c1cccc(Br)c1,28µM*,-3%,27,-2%,-25%,6
COc1ccc(C(=O)C2CCCN(C(=O)c3noc4c3CCCC4)C2)cc1F (stereo not drawn),3.5µM*,4%,nt,nt,nt,-1
Cc1cc(NC(=O)CSC2=NCCS2)no1,-6%,5%,-109*,4%,0%,6
O=c1c(CN2CCN(c3ccccn3)CC2)coc2ccccc12,25µM*,0%,9,-3%,-2%,5
Nn1c(Cc2ccccc2F)nnc1SCC(=O)N1CC(=O)Nc2ccccc21,4%,-4%,-100*,2%,-17%,-3
COC(=O)CSC1=C(C#N)C(c2ccc3c(c2)OCO3)C2=C(CCCC2=O)N1 (stereo not drawn),-5%,3%,27,-4%,-18%,0
Cc1nn(C)cc1/C=N/NC(=O)Cn1cncn1,nt,4%,nt,nt,nt,-5
CC1CCCC(NC(=O)CSc2ccc(F)cc2)C1C (stereo not drawn),?,2%,nt,nt,nt,-2
CN(Cc1ccccc1)S(=O)(=O)c1ccc(NC(=S)NC(=O)C2CCCCC2)cc1,-3%,9%,-7,?,-7%,-9
CC(C)(C)[C@@]1(O)CCN2C[C@@H]3c4ccccc4CCc4cccc(c43)[C@@H]2C1,nt,nt,nt,-4%,nt,nt
CCOC(=O)c1ccc(Nc2cc(C)nc3ncnn23)cc1,10µM*,3%,?,1%,-24%,4
Cc1ccc(C)c(C(C)NC(=O)c2ccc(Br)o2)c1 (stereo not drawn),4µM*,-1%,nt,nt,nt,4
Cc1ccc(SCc2[nH]nc3c2C(c2ccco2)C(C#N)=C(N)O3)cc1 (stereo not drawn),-54%,-4%,6,-27%,?,-6
COC(=O)/C=C1\SC(N2CCOCC2)=C(c2ccc(OC)cc2)C1=O,7.9µM*,0%,nt,nt,nt,-5
O=C(NCCc1ccccc1)C1CCN(C(=O)c2sccc2-n2cccc2)CC1,4µM*,-2%,?,-2%,-8%,7
Cc1ccc(-n2c(C)cc(C(=O)CSc3nncs3)c2C)cc1,6%,2%,?,-13%,25µM*,6
SMILES,ALDH1A1 block,aGal spleen mod,PNC assembly inh,ALOX12 inhib,HPGD block,GLA inh pH 4.5
N=C(N)C(N=Nc1ccccc1)C(=N)N (stereo not drawn),2%[13.5 µM],nt,nt,-3%[11.4 µM],-8%,nt
c1ccc2c(c1)oc1c(NCCN3CCOCC3)ncnc12,20%,8%,?,2%,-5%,1
CC(/C=N/n1c(-c2cccnc2)n[nH]c1=S)=C\c1ccccc1,?,0%,39,3%,3.2µM*,9
COc1cc2c(cc1NC(=O)COC(=O)CNS(=O)(=O)c1ccc(C)cc1)oc1ccccc12,2%,-1%,-28,-5%,?,0
O=S(=O)(Cc1ccccc1)N1CCn2c(nc3ccccc32)C1,-2%,-3%,-87*,-6%,-3%,7
CCN(CC)S(=O)(=O)c1ccc(NC(=O)CSc2cccc[n+]2[O-])cc1,22µM*,-11%,14,-1%,-12%,-4
CC(NC(=O)Nc1ccc(O)cc1)(C(F)(F)F)C(F)(F)F,-3%,1%,-100*,-7%,-7%,-3
Cc1oc(-c2ccccc2F)nc1CS(=O)(=O)CC(=O)N1CCN(c2ccccc2)CC1,1%,1%,-2,0%,-16%,-9
CC1(C)CC(=O)C(C=NCCN2CCN(C3CC(=O)N(c4ccc(Cl)c(Cl)c4)C3=O)CC2)=C(O)C1 (stereo not drawn),22µM*,2%,nt,nt,nt,3
COc1ccc2[nH]c(=S)[nH]c2c1,-6%,6%,-12,-6%,28µM*,-1
COc1cc(NC(=O)CSc2nnnn2-c2ccccc2)cc(OC)c1OC,14%,3%,-8,-6%,3%,7
c1cc2c3c(cccc3c1)NC1(CCCCCC1)N2,3.2µM*,0%,38,2%,?,-7
CCNC(=O)/C(=C/c1ccc2c(c1)OCO2)NC(=O)c1ccc(Br)cc1,?,7%,27,-11%,?,6
Cc1ccc(NC(=S)NNC(=O)c2ccccc2OC(F)F)cc1,?,3%,?,-3%,-9%,-6
COC(=O)C1=C(C)NC(C)=C(C(=O)OCCN(C)Cc2ccccc2)[C@@H]1c1cccc([N+](=O)[O-])c1,nt,nt,nt,-5%,nt,nt
CC[C@H](C)[C@H](NC(=O)[C@H](CCC(=O)O)NC(=O)CNC(=O)[C@H](CCCCN)NC(=O)[C@H](CCC(=O)O)NC(=O)[C@H](CCSC)NC(=O)[C@H](CCSC)NC(=O)[C@H](CCSC)NC(=O)[C@H](CCC(=O)O)NC(=O)CNC(=O)[C@H](CO)NC(=O)[C@H](CO)NC(=O)[C@H](CO)NC(=O)[C@@H](N)CC(N)=O)C(=O)N[C@@H](CCCCN)C(=O)O,nt,8%,nt,nt,nt,nt
CN(C)C(=O)CSc1nc2ccc(N3C(=O)c4ccccc4C3=O)cc2s1,nt,4%,nt,nt,nt,-1
O=C(COC(=O)Cc1cccc(C(F)(F)F)c1)Nc1ccccc1,?,1%,?,-3%,nt,-2
